Among the data in publication PMC7862700, “An all-to-all approach to the identification of sequence-specific readers for epigenetic DNA modifications on cytosine” are binding signal values, retold here.

What all share (assay): DAPPL (digital affinity profiling via proximity ligation, sequencing); 10 mM Tris-HCl pH 7.5, 50 mM NaCl, 1 mM DTT, 4% glycerol, room temperature, 30 min; GST-TFs on glutathione beads, 16-mer random dsDNA library, 0.1% formaldehyde crosslink after washing; high values mean tight binding
Conditions in all cases: protein: recombinant; tags: N-terminal GST; dsDNA, one strand shown

One assay deals with T1, FLI1 (Homo sapiens, UniProt Q01543 1-452).
T1 sequence: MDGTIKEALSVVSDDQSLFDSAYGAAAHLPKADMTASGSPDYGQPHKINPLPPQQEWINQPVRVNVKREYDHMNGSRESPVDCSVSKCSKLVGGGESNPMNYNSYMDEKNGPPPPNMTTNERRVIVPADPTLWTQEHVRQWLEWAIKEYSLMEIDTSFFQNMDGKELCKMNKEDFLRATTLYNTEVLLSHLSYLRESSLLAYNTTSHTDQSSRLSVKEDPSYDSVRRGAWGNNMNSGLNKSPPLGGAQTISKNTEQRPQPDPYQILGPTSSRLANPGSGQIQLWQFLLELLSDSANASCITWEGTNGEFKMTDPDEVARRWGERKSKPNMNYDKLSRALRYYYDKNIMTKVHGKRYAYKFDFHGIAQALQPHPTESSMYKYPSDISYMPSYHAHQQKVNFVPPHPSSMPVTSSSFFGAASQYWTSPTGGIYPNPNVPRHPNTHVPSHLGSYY
In outline:
(§1)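 Pools of DNA-barcoded human transcription factors, expressed in yeast as GST fusions on glutathione beads and combined with a tag-only sample, were incubated with 200 nmole of a 16-mer random double-stranded DNA library. Incubation took 30 min at room temperature in Tris/NaCl/DTT/glycerol buffer and was followed by washing, 0.1% formaldehyde crosslinking, proximity ligation (BsaI/T4 ligase, 1 h, 37 °C), PCR amplification and sequencing on an Illumina NextSeq500. Binding signal is the ratio of a hexamer's read frequency for a factor to its frequency for the tag-only sample.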

For a further assay, the target named is T2, ELK1 (Homo sapiens, UniProt P19419 1-428).
T2 sequence: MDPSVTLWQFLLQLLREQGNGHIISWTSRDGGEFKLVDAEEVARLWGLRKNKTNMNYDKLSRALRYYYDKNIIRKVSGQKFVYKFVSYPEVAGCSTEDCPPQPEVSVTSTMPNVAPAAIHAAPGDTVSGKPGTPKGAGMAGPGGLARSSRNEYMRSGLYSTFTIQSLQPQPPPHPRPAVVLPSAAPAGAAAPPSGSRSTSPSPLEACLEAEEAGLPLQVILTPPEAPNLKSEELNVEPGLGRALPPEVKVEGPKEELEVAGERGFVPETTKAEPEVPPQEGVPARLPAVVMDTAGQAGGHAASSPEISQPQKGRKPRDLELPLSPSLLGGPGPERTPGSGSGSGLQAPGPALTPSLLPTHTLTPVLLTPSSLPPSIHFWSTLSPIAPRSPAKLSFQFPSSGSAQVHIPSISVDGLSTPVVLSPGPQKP
In outline: as §1

For a further assay, the target named is T3, GABPA (Homo sapiens, UniProt Q06546 1-454).
T3 sequence: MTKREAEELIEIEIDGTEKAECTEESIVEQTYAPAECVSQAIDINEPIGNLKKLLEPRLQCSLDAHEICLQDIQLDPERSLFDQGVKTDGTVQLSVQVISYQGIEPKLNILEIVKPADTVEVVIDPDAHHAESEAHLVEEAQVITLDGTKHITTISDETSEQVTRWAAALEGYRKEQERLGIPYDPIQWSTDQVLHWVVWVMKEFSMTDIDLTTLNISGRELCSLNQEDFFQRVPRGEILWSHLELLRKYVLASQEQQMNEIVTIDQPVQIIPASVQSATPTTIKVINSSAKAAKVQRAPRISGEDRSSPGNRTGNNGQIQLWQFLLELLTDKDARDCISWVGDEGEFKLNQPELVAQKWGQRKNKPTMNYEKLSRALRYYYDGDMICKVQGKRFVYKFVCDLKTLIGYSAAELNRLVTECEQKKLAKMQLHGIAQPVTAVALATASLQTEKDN
In outline: as §1

Another assay deals with T4, ERG (Homo sapiens, UniProt P11308 1-479).
T4 sequence: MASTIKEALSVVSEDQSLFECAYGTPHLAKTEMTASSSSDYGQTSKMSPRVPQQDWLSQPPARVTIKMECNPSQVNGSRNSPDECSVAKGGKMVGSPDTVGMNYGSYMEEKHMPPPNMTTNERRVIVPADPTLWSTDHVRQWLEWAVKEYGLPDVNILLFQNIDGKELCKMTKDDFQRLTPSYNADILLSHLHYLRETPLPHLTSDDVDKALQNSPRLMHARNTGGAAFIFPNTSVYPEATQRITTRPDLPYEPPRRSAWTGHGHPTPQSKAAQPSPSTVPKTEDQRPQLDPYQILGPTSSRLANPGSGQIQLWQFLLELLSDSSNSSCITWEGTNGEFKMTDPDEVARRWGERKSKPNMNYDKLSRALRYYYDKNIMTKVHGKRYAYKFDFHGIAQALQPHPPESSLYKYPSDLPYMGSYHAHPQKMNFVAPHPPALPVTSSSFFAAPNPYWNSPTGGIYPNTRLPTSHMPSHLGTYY
In outline: as §1

For a further assay, the target named is ELF1 (Homo sapiens, UniProt P32519 1-619). In outline: as §1
A further assay concerns the target T5, EHF (Homo sapiens, UniProt Q9NZC4 1-300).
T5 sequence: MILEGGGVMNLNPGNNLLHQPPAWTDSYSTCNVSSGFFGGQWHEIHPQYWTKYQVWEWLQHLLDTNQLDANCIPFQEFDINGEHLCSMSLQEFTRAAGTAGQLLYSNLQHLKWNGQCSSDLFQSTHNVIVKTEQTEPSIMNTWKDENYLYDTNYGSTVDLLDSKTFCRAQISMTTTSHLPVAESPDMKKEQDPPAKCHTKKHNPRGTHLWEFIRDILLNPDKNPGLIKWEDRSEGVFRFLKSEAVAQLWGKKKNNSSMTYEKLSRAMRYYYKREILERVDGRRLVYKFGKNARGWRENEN
In outline: as §1

For the next assay, the target named is SPI1 (Homo sapiens, UniProt P17947 1-270). In outline:
as §1

For a further assay, the target named is SPIB (Homo sapiens, UniProt Q01892 1-262). In outline:
as §1

A further assay concerns the target T6, FEV (Homo sapiens, UniProt Q99581 1-238).
T6 sequence: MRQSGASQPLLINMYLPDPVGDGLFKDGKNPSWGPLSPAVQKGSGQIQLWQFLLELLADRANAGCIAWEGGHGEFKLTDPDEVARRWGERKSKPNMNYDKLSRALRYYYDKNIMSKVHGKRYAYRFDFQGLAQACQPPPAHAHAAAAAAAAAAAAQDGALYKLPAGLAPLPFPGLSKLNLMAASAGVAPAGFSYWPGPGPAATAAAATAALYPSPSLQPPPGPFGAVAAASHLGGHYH
In outline: as §1

Another assay deals with ETV5 (Homo sapiens, UniProt P41161 1-510). In outline:
as §1

The target of a further assay is T7, SPIC (Homo sapiens, UniProt Q8N5J4 1-248).
T7 sequence: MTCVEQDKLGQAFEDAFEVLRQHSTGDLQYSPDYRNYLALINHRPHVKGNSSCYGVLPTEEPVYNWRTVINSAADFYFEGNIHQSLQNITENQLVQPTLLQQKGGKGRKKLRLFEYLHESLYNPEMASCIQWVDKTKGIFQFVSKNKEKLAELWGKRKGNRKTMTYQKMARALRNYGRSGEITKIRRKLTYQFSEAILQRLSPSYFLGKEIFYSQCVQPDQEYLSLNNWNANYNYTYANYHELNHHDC
In outline:
as §1

In another assay the target is ELF4 (Homo sapiens, UniProt Q99607 1-663). In outline:
as §1

The target of the next assay is ETV1 (Homo sapiens, UniProt P50549 1-477). In outline:
as §1

The next assay has as its target T8, ETV3L (Homo sapiens, UniProt Q6ZN32 1-361).
T8 sequence: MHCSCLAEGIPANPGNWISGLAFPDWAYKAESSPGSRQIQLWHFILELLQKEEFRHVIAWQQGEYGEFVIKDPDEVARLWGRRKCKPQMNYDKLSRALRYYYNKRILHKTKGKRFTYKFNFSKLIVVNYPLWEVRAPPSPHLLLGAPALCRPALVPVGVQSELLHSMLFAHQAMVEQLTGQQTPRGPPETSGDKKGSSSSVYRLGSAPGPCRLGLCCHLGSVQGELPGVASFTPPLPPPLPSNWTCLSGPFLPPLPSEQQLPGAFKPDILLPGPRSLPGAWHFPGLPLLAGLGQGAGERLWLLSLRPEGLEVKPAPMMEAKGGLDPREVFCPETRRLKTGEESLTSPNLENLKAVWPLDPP
In outline: as §1

For a further assay, the target named is T9, ETS2 (Homo sapiens, UniProt P15036 1-469).
T9 sequence: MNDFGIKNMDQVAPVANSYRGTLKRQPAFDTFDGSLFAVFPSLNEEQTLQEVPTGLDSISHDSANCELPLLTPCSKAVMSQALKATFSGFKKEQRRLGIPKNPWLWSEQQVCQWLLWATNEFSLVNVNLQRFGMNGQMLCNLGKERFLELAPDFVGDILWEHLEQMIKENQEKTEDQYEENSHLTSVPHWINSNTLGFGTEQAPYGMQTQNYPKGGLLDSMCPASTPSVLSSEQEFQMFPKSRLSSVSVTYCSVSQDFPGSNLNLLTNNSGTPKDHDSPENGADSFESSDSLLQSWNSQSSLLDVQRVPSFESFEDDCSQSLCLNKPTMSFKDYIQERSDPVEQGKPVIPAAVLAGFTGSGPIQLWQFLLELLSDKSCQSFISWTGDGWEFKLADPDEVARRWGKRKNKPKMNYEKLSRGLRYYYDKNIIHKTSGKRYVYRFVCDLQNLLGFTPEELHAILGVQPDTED
In outline: as §1

The target of another assay is T10, SPDEF (Homo sapiens, UniProt O95238 1-335).
T10 sequence: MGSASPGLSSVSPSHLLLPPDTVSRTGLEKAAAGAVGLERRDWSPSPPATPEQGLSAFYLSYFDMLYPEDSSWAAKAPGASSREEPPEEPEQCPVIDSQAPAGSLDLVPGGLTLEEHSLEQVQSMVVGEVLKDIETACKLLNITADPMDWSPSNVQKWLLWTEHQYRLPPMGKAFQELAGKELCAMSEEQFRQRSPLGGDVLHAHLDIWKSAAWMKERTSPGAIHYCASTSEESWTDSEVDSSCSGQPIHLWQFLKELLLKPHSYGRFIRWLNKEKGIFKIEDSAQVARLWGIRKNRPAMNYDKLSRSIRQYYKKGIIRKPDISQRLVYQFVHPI
In outline: as §1

Another assay deals with T11, ELF5 (Homo sapiens, UniProt Q9UKW6-2 1-255).
T11 sequence: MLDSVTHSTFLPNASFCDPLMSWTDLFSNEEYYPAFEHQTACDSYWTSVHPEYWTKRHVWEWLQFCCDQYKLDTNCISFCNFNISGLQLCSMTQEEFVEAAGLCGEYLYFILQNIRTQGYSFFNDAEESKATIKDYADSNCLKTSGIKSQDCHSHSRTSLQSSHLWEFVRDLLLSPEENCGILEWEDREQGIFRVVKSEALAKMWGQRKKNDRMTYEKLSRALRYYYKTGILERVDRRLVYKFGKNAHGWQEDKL
In outline: as §1

Another assay has as its target T12, ETV3 (Homo sapiens, UniProt P41162-2 1-143).
T12 sequence: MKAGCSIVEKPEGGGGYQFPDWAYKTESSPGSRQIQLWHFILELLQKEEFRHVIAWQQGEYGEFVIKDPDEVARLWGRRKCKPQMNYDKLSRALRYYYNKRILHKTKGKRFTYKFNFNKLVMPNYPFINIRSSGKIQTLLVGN
In outline:
as §1

The target of a further assay is ETV6 (Homo sapiens, UniProt P41212 1-452). In outline: as §1
Chain of ETV6 (P41212 whole entry): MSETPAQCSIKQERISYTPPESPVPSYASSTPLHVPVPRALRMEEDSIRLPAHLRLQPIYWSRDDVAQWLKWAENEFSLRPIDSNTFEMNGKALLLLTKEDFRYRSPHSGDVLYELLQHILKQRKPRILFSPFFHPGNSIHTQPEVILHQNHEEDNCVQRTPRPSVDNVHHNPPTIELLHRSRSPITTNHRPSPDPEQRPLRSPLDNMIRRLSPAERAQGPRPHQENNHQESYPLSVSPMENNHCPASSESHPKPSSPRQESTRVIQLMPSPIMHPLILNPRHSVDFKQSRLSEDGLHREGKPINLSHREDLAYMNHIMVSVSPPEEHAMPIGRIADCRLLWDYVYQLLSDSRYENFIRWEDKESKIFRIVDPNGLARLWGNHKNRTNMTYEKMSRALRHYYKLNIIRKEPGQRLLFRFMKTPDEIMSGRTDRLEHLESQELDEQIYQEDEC

Chain of ELF1 (P32519 whole entry): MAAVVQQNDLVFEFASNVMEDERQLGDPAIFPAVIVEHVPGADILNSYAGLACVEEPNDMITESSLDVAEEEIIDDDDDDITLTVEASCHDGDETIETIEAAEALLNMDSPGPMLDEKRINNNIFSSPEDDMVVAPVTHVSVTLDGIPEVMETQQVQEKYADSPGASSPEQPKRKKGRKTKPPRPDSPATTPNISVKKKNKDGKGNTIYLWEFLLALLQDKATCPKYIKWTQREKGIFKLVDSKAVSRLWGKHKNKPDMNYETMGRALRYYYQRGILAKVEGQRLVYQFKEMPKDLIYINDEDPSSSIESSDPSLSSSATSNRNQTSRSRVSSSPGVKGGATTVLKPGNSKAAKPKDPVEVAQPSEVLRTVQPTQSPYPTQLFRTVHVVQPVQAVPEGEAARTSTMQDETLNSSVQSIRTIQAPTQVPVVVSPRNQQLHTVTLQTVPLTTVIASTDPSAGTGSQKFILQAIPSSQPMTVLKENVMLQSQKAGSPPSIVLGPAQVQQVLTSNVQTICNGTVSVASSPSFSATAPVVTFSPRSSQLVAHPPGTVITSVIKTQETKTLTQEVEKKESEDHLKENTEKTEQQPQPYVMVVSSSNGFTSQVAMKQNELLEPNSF
Chain of ELF4 (Q99607 whole entry): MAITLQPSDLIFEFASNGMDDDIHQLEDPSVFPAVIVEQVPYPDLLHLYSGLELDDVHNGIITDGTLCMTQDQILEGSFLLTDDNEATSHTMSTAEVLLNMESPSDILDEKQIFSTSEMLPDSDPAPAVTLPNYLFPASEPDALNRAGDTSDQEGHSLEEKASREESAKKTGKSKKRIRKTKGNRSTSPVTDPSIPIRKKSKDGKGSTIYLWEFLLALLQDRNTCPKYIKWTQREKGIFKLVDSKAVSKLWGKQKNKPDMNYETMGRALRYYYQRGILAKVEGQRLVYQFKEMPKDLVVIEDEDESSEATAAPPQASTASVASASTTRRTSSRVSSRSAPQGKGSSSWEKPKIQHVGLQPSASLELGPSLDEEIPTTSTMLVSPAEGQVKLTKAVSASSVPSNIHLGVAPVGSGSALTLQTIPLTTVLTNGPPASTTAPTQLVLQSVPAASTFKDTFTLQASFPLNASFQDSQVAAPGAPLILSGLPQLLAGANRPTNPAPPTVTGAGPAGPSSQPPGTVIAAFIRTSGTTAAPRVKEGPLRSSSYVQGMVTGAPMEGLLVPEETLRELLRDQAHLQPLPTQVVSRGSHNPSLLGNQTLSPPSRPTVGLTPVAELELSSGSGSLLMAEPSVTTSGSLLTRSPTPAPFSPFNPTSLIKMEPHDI
Chain of ETV1 (P50549 whole entry): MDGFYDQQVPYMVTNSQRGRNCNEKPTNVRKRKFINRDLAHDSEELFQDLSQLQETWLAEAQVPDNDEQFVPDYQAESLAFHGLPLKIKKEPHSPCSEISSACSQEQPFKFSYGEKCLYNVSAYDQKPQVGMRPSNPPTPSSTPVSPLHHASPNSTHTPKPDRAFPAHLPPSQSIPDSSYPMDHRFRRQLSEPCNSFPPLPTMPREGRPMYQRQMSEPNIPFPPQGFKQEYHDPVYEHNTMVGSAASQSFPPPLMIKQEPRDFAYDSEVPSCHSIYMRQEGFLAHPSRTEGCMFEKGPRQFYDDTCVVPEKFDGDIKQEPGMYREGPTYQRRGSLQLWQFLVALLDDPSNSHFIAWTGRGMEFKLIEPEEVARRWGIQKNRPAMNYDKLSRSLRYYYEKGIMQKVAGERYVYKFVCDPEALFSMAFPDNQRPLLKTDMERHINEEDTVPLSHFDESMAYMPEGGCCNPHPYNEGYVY
Chain of ETV5 (P41161 whole entry): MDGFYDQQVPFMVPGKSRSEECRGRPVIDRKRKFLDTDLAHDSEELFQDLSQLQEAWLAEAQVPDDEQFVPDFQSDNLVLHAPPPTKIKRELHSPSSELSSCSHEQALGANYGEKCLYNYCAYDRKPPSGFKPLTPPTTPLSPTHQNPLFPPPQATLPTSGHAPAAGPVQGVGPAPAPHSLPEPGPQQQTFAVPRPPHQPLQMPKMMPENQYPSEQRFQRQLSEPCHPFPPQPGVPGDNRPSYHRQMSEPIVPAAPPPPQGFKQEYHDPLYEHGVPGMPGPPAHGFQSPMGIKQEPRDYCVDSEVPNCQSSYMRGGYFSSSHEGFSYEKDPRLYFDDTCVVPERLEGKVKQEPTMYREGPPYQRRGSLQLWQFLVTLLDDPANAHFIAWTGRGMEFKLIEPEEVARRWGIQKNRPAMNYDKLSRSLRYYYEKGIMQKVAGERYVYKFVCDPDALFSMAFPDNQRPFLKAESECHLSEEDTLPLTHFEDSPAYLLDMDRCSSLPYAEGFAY
Chain of SPIB (Q01892 whole entry): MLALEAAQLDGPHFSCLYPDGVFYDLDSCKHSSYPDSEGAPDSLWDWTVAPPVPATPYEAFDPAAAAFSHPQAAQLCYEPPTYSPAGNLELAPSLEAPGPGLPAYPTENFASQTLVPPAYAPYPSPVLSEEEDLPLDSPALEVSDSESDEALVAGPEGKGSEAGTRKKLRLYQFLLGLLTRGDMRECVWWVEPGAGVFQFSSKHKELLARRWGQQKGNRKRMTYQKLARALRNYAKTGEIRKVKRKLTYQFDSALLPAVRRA

Consider GCTGCC, for which the binding signal with FLI1 was 1.13 fold enrichment (6-mer frequency, TF over GST control); with ELK1 it was 1.08 fold enrichment (6-mer frequency, TF over GST control); with GABPA it was 1.18 fold enrichment (6-mer frequency, TF over GST control); with ERG, 1.02 fold enrichment (6-mer frequency, TF over GST control); with ELF1 it was 1.03 fold enrichment (6-mer frequency, TF over GST control); with EHF, 1.24 fold enrichment (6-mer frequency, TF over GST control). Besides, the binding signal was 1.06 fold enrichment (6-mer frequency, TF over GST control) with SPI1; 1.03 fold enrichment (6-mer frequency, TF over GST control) with SPIB; 1.14 fold enrichment (6-mer frequency, TF over GST control) with FEV; 1.04 fold enrichment (6-mer frequency, TF over GST control) in the assay with ETV5; 1.01 fold enrichment (6-mer frequency, TF over GST control) with SPIC; 1.06 fold enrichment (6-mer frequency, TF over GST control) in the assay with ELF4. Besides, the binding signal was 1.19 fold enrichment (6-mer frequency, TF over GST control) in the assay with ETV1; 1.03 fold enrichment (6-mer frequency, TF over GST control) in the assay with ETV3L; 1.08 fold enrichment (6-mer frequency, TF over GST control) with ETS2; 1.09 fold enrichment (6-mer frequency, TF over GST control) in the assay with SPDEF; 1.09 fold enrichment (6-mer frequency, TF over GST control) with ELF5; 1.12 fold enrichment (6-mer frequency, TF over GST control) with ETV3. The binding signal with ETV6 was 1.13 fold enrichment (6-mer frequency, TF over GST control).
